Results: PubChem BioAssay (Tox21)
Where “and” joins values, the source holds several entries; their conditions need not be identical. Equal entries are not always repeated. Results filed as inconclusive are left out. A call without a number means that no potency is given here. Where a structure was tested more than once in an assay, its records may differ in their call. Calls of active or inactive are those of the source. Unless noted, calls come from the whole dose curve; as a rule, active = well fitted curve in the direction sought with a large enough effect in the repeat runs; inconclusive = weak or mixed curves; inactive = no such curve, though single readings can be large; an effect the other way counts as inactive or inconclusive.

How the values were obtained:
[1] = qHTS assay to identify aromatase inhibitors - cell viability counter screen (AID 743084);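 note: cells stimulated with testosterone during compound exposure; nearly all actives have a fitted effect of over 55% in size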; note: potency is the fitted concentration of half-maximal effect
[2] = molecular target: Aryl hydrocarbon receptor (Homo sapiens) (UniProt P35869); assay: qHTS assay to identify small molecule that activate the aryl hydrocarbon receptor (AhR) signaling pathway (AID 743085); note: nearly all actives have a fitted effect of over 15% in size; note: potency is the fitted concentration of half-maximal effect;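 for activation: HG2L7.5c1 human HepG2 liver cells with stably integrated DRE-driven firefly reporter; series mostly up to about 70 µM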
In short: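 Cell line HG2L7.5c1 (human hepatoma, 20× DRE-luc). Plated, 5 h 37C, compound/DMSO added, 24 h 37C. CellTiter-Fluor 30 min 37C → fluorescence; then ONE-Glo 30 min RT → luminescence.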

[3] = qHTS assay to identify small molecule that activate the aryl hydrocarbon receptor (AhR) signaling pathway - cell viability counter screen (AID 743086);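 note: HepG2 liver cells carrying the AhR DRE luciferase reporter; series mostly up to about 70 µM; nearly all actives have a fitted effect of over 45% in size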
In short: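 Cytotoxicity counter screen: CellTiter-Fluor signal (30 min, 37 C) in 4000 HepG2 cells/well carrying the DRE-luciferase reporter, following 24 h compound exposure at 37 C.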

[4] = molecular target: Peroxisome proliferator-activated receptor gamma (Homo sapiens) (UniProt P37231); assay: qHTS assay to identify small molecule agonists of the peroxisome proliferator-activated receptor gamma (PPARg) signaling pathway (AID 743094; active = well fitted activation curve with a large enough effect in the signal ratio in the repeat runs, not every such curve was filed as active; the % refers to the signal ratio; note: potency is the fitted concentration of half-maximal effect)
In short: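 GeneBLAzer PPARg UAS-bla HEK293H cells were plated, rested 5 h, then exposed to compounds for 17 h at 37C. Beta-lactamase activity was read by LiveBLAzer B/G FRET substrate fluorescence after 1 h at room temperature.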

[5] = molecular target: Peroxisome proliferator-activated receptor gamma (Homo sapiens) (UniProt P37231); assay: qHTS assay to identify small molecule antagonists of the peroxisome proliferator-activated receptor gamma (PPARg) signaling pathway (AID 743191; calls by dose curve; note: nearly all actives have a fitted effect of over 30% in size; note: potency is the fitted concentration of half-maximal effect)
In short: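 Beta-lactamase reporter under UAS control in HEK293H PPARg-bla cells; compound treatment 17 h at 37C. Read-out: fluorescence intensity after 1 h room-temperature incubation with LiveBLAzer B/G FRET substrate.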

[6] = qHTS assay to identify small molecule antagonists of the peroxisome proliferator-activated receptor gamma (PPARg) signaling pathway - cell viability counter screen (AID 743194); note: nearly all actives have a fitted effect of over 55% in size
In short: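 Viability was measured as CellTiter-Glo luminescence in GeneBLAzer PPARg UAS-bla HEK293H cells. These cells had been exposed 17 h at 37 C to compounds together with rosiglitazone at 50 nM final, with the beta-lactamase readout taken in the same wells.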

[7] = qHTS assay for small molecule agonists of the antioxidant response element (ARE) signaling pathway - cell viability counter screen (AID 743203; calls by dose curve; note: nearly all actives have a fitted effect of over 55% in size)
In short: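 ARE-bla HepG2 cells were plated, rested 5 h at 37C/5% CO2, then exposed to compounds in DMSO for 16 h. Viability was read as CellTiter-Glo luminescence after 30 min at room temperature, in the same wells as the ARE screen.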

[8] = qHTS assay for small molecule activators of the heat shock response signaling pathway - cell viability counter screen (AID 743209); note: nearly all actives have a fitted effect of over 50% in size
In short: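 HSE-bla HeLa cells plated overnight, then exposed to Tox21 compounds (23 nL in DMSO) for 5 h at 37 C. After the bla reporter read, CellTiter-Glo was added in the same wells and luminescence read after 30 min at room temperature.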

[9] = qHTS assay to identify small molecule agonists of the peroxisome proliferator-activated receptor delta (PPARd) signaling pathway - cell viability counter screen (AID 743211); note: nearly all actives have a fitted effect of over 55% in size
In short: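 HEK293H PPARd-bla, 3000 cells/well; 5 h preincubation 37C/5% CO2; cpd in DMSO, 17 h 37C; B/G FRET substrate 2 h RT; CellTiter-Glo 30 min RT, luminescence.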

[10] = qHTS assay to identify small molecule antagonists of the peroxisome proliferator-activated receptor delta (PPARd) signaling pathway - cell viability counter screen (AID 743213); note: nearly all actives have a fitted effect of over 50% in size
In short: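 Cytotoxicity counter screen: CellTiter-Glo luminescence read 30 min after addition, in the same wells as the reporter assay. There, PPARd UAS-bla HEK293H cells (3000/well) were treated 17 h at 37 C with compound and 300 nM L165041.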

[11] = molecular target: Bile acid receptor (Homo sapiens) (UniProt Q96RI1); assay: qHTS assay to identify small molecule antagonists of the farnesoid-X-receptor (FXR) signaling pathway (AID 743217; active = well fitted inhibition curve with a large enough effect in the signal ratio in the repeat runs, not every such curve was filed as active; the % refers to the signal ratio)
In short: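 FXR-UAS-bla HEK 293T cells (beta-lactamase reporter) given compound plus chenodeoxycholic acid (50 uM final), 16 h at 37C. LiveBLAzer B/G FRET substrate added for 2 h at room temperature; fluorescence read.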

[12] = qHTS assay to identify small molecule agonists of the farnesoid-X-receptor (FXR) signaling pathway - cell viability counter screen (AID 743218); note: nearly all actives have a fitted effect of over 45% in size
In short: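 FXR-UAS-bla HEK 293T cells exposed to compounds for 16 h at 37C. Cytotoxicity read in the same wells by CellTiter-Glo luminescence after 30 min at room temperature, following the beta-lactamase FRET read.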

[13] = molecular target: Bile acid receptor (Homo sapiens) (UniProt Q96RI1); assay: qHTS assay to identify small molecule agonists of the farnesoid-X-receptor (FXR) signaling pathway (AID 743220; active = well fitted activation curve with a large enough effect in the signal ratio in the repeat runs, not every such curve was filed as active; the % refers to the signal ratio)
In short: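 Beta-lactamase reporter under UAS control in GeneBLAzer FXR HEK 293T cells (5000/well) measured with LiveBLAzer FRET substrate after 2 h at room temperature. Compound exposure lasted 16 h at 37C.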

[14] = molecular target: Vitamin D3 receptor (Homo sapiens) (UniProt P11473); assay: qHTS assay to identify small molecule agonists of the vitamin D receptor (VDR) signaling pathway (AID 743222; calls by dose curve)
In short: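 VDR-bla cells plated 4 h at 37 C, then exposed to compounds for 16 h at 37 C. Beta-lactamase reporter activity measured by fluorescence after 2 h room-temperature loading with LiveBLAzer B/G FRET substrate.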

[15] = molecular target: Vitamin D3 receptor (Homo sapiens) (UniProt P11473); assay: qHTS assay to identify small molecule antagonists of the vitamin D receptor (VDR) signaling pathway (AID 743223; active = well fitted inhibition curve with a large enough effect in the signal ratio in the repeat runs, not every such curve was filed as active; the % refers to the signal ratio)
In short: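 Antagonist mode uses 1alpha,25-dihydroxyvitamin D3 at 3 nM final as stimulus. VDR-bla cells receive compounds in DMSO, incubate 16 h at 37C, then a beta-lactamase FRET substrate for 2 h at room temperature before fluorescence measurement.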

[16] = qHTS assay for small molecule agonists of the antioxidant response element (ARE) signaling pathway (AID 743202; active = well fitted activation curve with a large enough effect in the signal ratio in the repeat runs, not every such curve was filed as active; the % refers to the signal ratio; note: potency is the fitted concentration of half-maximal effect)
In short: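 An ARE-responsive beta-lactamase gene stably integrated in HepG2 cells serves as reporter. After 5 h plating and 16 h compound incubation at 37 C, fluorescence of the B/G FRET substrate was measured.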

[17] = molecular target: Peroxisome proliferator-activated receptor delta (Homo sapiens) (UniProt Q03181); assay: qHTS assay to identify small molecule agonists of the peroxisome proliferator-activated receptor delta (PPARd) signaling pathway (AID 743212; calls by dose curve)
In short: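 HEK293H UAS-bla reporter cells, human PPARd system; compounds delivered in DMSO after 5 h plating, then at 37 C. Beta-lactamase FRET read, 2 h RT substrate step.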

[18] = molecular target: Peroxisome proliferator-activated receptor delta (Homo sapiens) (UniProt Q03181); assay: qHTS assay to identify small molecule antagonists of the peroxisome proliferator-activated receptor delta (PPARd) signaling pathway (AID 743215; active = well fitted inhibition curve with a large enough effect in the signal ratio in the repeat runs, not every such curve was filed as active; the % refers to the signal ratio;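 note: cells stimulated with agonist L165041 at 300 nM final during compound exposure; series mostly up to about 62 µM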)
In short: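 PPARd-bla HEK293H cells (UAS-bla reporter) preincubated 5 h, then given compound plus 300 nM final L165041 agonist for 17 h at 37 C. Beta-lactamase activity read by LiveBLAzer B/G FRET substrate fluorescence after 2 h at room temperature.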

[19] = qHTS assay to identify small molecule antagonists of the farnesoid-X-receptor (FXR) signaling pathway - cell viability counter screen (AID 743221; active = well fitted cell-killing curve with a large enough effect in the repeat runs, not every such curve was filed as active; note: nearly all actives have a fitted effect of over 50% in size)
In short: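 Luminescence from CellTiter-Glo measures cytotoxicity in GeneBLAzer FXR-UAS-bla HEK 293T cells. Cells were exposed to compounds with 50 uM chenodeoxycholic acid (final) for 16 h at 37 C, in wells also used for the reporter readout.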

[20] = qHTS assay for small molecule activators of the heat shock response signaling pathway (AID 743210; active = well fitted activation curve with a large enough effect in the signal ratio in the repeat runs, with a control signal flat, not every such curve was filed as active; the % refers to the signal ratio;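 note: HeLa cells with beta-lactamase reporter driven by heat shock elements; series mostly up to about 63 µM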)
In short: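 In HSE-bla HeLa cells, 5 h compound incubation (37 C) precedes addition of LiveBLAzer B/G substrate; after 2.5 h at room temperature, fluorescence intensity indicates reporter induction.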

Peroxisome proliferator-activated receptor gamma (Homo sapiens), sequence (P37231 whole entry, looked up): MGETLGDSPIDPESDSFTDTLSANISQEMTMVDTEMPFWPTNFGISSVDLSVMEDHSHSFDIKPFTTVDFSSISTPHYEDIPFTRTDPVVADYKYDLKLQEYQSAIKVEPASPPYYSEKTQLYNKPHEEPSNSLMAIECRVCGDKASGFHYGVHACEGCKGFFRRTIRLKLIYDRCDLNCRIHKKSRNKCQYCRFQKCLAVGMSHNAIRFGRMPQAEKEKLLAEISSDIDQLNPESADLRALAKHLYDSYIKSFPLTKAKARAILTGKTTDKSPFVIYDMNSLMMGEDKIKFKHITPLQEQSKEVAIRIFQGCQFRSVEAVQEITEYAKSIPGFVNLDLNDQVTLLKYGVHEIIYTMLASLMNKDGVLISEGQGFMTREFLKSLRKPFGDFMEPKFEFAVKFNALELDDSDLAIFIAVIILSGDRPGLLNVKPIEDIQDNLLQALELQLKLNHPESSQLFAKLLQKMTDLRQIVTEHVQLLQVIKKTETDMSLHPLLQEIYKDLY
Vitamin D3 receptor (Homo sapiens), sequence (P11473 whole entry, looked up): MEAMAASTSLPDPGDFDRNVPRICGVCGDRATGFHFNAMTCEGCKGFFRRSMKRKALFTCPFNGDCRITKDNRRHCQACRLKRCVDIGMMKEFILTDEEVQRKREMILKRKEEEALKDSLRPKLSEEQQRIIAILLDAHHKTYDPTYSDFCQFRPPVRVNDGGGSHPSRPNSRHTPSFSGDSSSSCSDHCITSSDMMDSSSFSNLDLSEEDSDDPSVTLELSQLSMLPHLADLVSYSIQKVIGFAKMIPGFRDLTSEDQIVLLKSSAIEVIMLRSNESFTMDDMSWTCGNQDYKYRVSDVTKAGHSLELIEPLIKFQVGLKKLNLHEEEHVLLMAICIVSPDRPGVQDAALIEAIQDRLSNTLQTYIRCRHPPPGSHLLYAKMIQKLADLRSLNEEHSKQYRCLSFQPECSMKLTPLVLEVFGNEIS
Bile acid receptor (Homo sapiens), sequence (Q96RI1 whole entry, looked up): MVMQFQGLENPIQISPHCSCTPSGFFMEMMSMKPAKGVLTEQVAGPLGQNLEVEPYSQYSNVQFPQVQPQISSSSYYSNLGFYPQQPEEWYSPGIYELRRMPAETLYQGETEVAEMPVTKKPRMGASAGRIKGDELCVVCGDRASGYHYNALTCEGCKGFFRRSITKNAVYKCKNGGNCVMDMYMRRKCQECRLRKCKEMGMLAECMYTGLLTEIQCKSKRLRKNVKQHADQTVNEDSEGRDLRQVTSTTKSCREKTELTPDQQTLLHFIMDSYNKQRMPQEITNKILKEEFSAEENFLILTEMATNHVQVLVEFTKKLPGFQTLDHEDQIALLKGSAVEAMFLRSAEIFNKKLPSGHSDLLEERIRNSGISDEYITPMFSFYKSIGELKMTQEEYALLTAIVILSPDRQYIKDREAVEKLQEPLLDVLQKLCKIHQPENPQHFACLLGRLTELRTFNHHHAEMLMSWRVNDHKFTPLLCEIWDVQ
Aryl hydrocarbon receptor (Homo sapiens), sequence (P35869 whole entry, looked up): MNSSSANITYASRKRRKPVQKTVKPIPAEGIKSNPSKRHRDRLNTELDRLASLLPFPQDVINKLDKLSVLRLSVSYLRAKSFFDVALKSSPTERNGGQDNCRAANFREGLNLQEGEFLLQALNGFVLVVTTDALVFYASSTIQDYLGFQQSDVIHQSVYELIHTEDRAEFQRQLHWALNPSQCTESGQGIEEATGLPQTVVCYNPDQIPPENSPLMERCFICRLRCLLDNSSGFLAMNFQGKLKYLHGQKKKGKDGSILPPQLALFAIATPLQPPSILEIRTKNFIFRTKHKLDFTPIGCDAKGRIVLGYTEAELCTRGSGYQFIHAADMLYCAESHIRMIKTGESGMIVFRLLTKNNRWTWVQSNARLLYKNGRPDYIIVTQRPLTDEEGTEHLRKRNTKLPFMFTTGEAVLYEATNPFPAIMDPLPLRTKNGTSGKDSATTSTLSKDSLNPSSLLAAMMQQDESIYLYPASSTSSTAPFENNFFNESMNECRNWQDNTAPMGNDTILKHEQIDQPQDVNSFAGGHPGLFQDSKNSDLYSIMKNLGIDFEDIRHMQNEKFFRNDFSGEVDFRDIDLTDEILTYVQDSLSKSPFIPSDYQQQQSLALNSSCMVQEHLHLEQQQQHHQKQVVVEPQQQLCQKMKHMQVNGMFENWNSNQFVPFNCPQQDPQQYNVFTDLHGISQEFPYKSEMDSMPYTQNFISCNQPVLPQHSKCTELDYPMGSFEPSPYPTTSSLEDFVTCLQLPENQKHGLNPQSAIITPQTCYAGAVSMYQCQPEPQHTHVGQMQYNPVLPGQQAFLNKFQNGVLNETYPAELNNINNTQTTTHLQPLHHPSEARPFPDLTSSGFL
Peroxisome proliferator-activated receptor delta (Homo sapiens), sequence (Q03181 whole entry, looked up): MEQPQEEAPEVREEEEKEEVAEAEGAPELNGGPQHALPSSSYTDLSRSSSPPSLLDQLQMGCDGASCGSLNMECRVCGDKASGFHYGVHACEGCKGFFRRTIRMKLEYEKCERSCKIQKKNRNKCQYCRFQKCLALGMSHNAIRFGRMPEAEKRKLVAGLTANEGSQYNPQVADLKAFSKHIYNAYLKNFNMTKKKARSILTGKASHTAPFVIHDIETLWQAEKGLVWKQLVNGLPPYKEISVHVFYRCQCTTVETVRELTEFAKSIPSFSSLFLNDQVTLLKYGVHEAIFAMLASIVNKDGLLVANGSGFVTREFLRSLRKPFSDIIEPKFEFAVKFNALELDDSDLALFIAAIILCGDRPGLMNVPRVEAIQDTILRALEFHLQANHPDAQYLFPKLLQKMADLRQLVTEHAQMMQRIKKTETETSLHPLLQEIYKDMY

| SMILES | Potency [1] | Potency [2] | Potency [3] | Potency [4] | Potency [5] | Potency [6] | Potency [7] | outcome [8] | Potency [9] | Potency [10] | Potency [11] | Potency [12] | outcome [13] | outcome [14] | Potency [15] | Potency [16] | outcome [17] | outcome [18] | outcome [19] | outcome [20] |
| --- | --- | --- | --- | --- | --- | --- | --- | --- | --- | --- | --- | --- | --- | --- | --- | --- | --- | --- | --- | --- |
| Nc1cccc(N)c1 | inactive | 54.4 µM (active) | inactive | inactive | inactive | inactive | inactive | inactive | inactive | inactive | inactive | inactive | inactive | inactive | inactive |  |  |  |  |  |
| CN(C)Cc1cc(CN(C)C)c(O)c(CN(C)C)c1 | inactive | inactive | inactive | inactive | inactive | inactive | inactive | inactive |  | inactive | inactive | inactive | inactive |  |  |  |  |  |  |  |
| C#C[C@]1(O)CC[C@H]2[C@@H]3CCC4=CC(=O)CC[C@@H]4[C@H]3CC[C@@]21CC | inactive | inactive | inactive | inactive | inactive | inactive | inactive | inactive | inactive | inactive |  |  |  | inactive | inactive | 48.6 µM (active) | inactive | inactive |  |  |
| CC(=O)Oc1ccccc1C(=O)O | inactive | inactive | inactive | inactive | inactive | inactive | inactive | inactive | inactive | inactive |  | inactive |  | inactive | inactive |  |  |  | inactive |  |
| NC(N)=NC(N)=NCCc1ccccc1 | inactive | inactive | inactive | inactive | inactive | inactive | inactive | inactive |  | inactive |  |  |  |  |  |  | inactive | inactive |  |  |
| CCCCC/C(C=O)=C\c1ccccc1 | inactive | inactive | inactive | inactive | inactive | inactive | inactive | inactive |  | inactive | inactive | inactive | inactive |  |  | inactive | inactive | inactive | inactive | inactive |
| COc1cc(O)c(C(=O)c2ccccc2)cc1S(=O)(=O)O | inactive | inactive | inactive | inactive | inactive | inactive | inactive | inactive |  | inactive | inactive |  | inactive | inactive | inactive |  | inactive | inactive |  |  |
| CC(=O)OC/C=C(C)/C=C/C=C(C)/C=C/C1=C(C)CCCC1(C)C | inactive and 66.9 µM (active) and 61.1 µM (active) | inactive | inactive | inactive | inactive | inactive | inactive | inactive |  | inactive |  | inactive |  | inactive | inactive |  | inactive | inactive |  |  |
| CCOCCO | inactive | inactive | inactive | inactive | inactive | inactive | inactive | inactive |  | inactive | inactive |  | inactive | inactive | inactive |  |  |  | inactive | inactive |
| CC(O)COc1ccccc1 (centres undefined) | inactive | inactive | inactive | inactive | inactive | inactive | inactive | inactive | inactive | inactive | inactive |  | inactive | inactive | inactive |  | inactive | inactive |  |  |
| O=C(O)CCCCC1CCSS1 (centres undefined) | inactive | inactive | inactive | inactive | inactive | inactive | inactive | inactive | inactive | inactive |  | inactive |  | inactive | inactive |  | inactive | inactive | inactive | inactive |
| OC[C@@H](O)[C@@H](O)[C@H](O)[C@H](O)CO | inactive | inactive | inactive | inactive | inactive | inactive | inactive | inactive |  | inactive |  | inactive |  | inactive | inactive | inactive |  |  |  |  |
| Cc1cccc(C)c1O | inactive | inactive | inactive | inactive | inactive | inactive | inactive | inactive | inactive | inactive |  | inactive |  | inactive | inactive |  | inactive | inactive | inactive | inactive |
| CCN1CCCC1=O | inactive | inactive | inactive | inactive | inactive | inactive | inactive | inactive |  | inactive | inactive |  | inactive | inactive | inactive | inactive |  |  | inactive |  |
| N[C@@H](Cc1c[nH]c2ccc(O)cc12)C(=O)O | inactive | 9.44 µM (active) and 5.29 µM (active) | inactive | inactive | inactive | inactive | inactive | inactive | inactive | inactive |  | inactive |  | inactive | inactive | inactive | inactive | inactive | inactive | inactive |
| COC1=CC(=O)C[C@@H](C)[C@]12Oc1c(Cl)c(OC)cc(OC)c1C2=O | inactive | inactive | inactive | inactive and 48.5 µM (active) | 19.5 µM (active) | inactive | inactive | inactive | inactive | inactive | inactive |  | inactive | inactive |  |  | inactive |  |  |  |
| CN/C(=C\[N+](=O)[O-])NCCSCc1ccc(CN(C)C)o1 | inactive | inactive | inactive | inactive | inactive | inactive | inactive | inactive |  | inactive |  |  |  | inactive | inactive |  | inactive | inactive |  |  |
| CCN(CC)CCOC(=O)c1ccc(N)cc1 | inactive | inactive | inactive | inactive | inactive | inactive | inactive | inactive |  | inactive |  | inactive |  | inactive | inactive |  |  |  | inactive |  |
